# Most compounds without a hit are left out; they make up all but 4% or so of the library.
# KKLEB cytotox – counter-screen for CF NF-kB inhibitors: cytotoxicity | KKLEB CF airway cells viability, ATPlite luminescence, overnight; hits give low values; cells stimulated with P. aeruginosa culture filtrate | activity change (cytotoxicity), % at 5 µM | 360,000 compounds, 0.36% hits | AID 602141;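 active = corrected activity change at or below -50% at 5 µM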
# TWEAK Fn14 block – inhibitors of TWEAK-Fn14 interaction signaling; 360,000 compounds, 2% hits; TWEAK-stimulated Fn14 reporter cells, luciferase luminescence, 8 h; inhibition, % at 10 µM; in the data active = inhibition above about 50%
# HIF-2a inh – inhibitors of HIF-2a; 786-0 RCC cells HIF-2a reporter, luciferase luminescence, overnight; 360,000 compounds, 0.72% hits; inhibition, % at 18.8 µM;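 active = inhibition of the luminescence signal of 40% or more relative to plate controls, in a single-dose primary screen at 18.75 µM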
# Peg3 prom inh – inhibitors of Peg3 promoter. AID 588405. 360,000 compounds, 1.7% hits. HeLa PEG-Prom luciferase reporter, luminescence, overnight. inhibition, % at 20 µM;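 active = inhibition of at least 50% at 20 µM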
# TROY NFkB inh – blocks TROY-dependent signaling in reporter cells. Q293 LMP1-TROYcd NF-kB luciferase reporter, 4 h. AID 1347056. inhibition, % at 10 µM. 360,000 compounds, 0.98% hits;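 active = compounds whose plate-normalised and pattern-corrected inhibition of the luciferase reporter signal at the single screening dose is 50% or more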
# CF NFkB inh – blocks PAF-induced NF-kB reporter in cystic fibrosis cells. KKLEB NF-kB-GFP reporter, GFP fluorescence overnight. 360,000 compounds, 0.86% hits. inhibition, % at 5 µM;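 active = at least 50% inhibition at 5 µM, scaled per plate between neutral and stimulator controls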;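 also: PAF is a Pseudomonas aeruginosa culture filtrate used as stimulus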
# Hits are given with their value; . = inactive; / = no result shown.
SMILES,KKLEB cytotox,TWEAK Fn14 block,HIF-2a inh,Peg3 prom inh,TROY NFkB inh,CF NFkB inh
CCc1ccc(NC(=O)c2ccc(F)c(S(=O)(=O)N(CC)c3ccccc3)c2)cc1,.,.,.,.,.,.
Cc1ccc(Cc2c(C)c(C#N)c3[nH]c4ccccc4n3c2=O)cc1,.,61,.,.,60,.
Cc1ccccc1-n1c(C)cc(/C=C2/C(=N)N3C(c4ccccc4)=CSC3=NC2=O)c1C,.,55,.,.,.,.
CC(C)c1nnc(NC(=O)CCS(=O)(=O)c2nc(-c3cccs3)cc(C(F)(F)F)n2)s1,.,62.5,.,107.0,50.3,95.4
CC(C)C(=O)NC(c1cccs1)c1cc([N+](=O)[O-])c2cccnc2c1O (configuration not stated),.,.,.,56,.,.
FC(F)(F)c1cccc(NC(=S)NCc2ccc(Cl)cc2)c1,.,56.6,.,.,59.6,.
COc1ccc(NC(=O)CN2C(=O)NC3(CCCC3)C2=O)c(OC)c1,.,81,.,.,.,.
COc1ccc2c(Cl)c(C(=O)N/N=C/c3ccc4c(c3)OCO4)sc2c1,.,.,.,51,.,.
CCN(C(=O)CN1C(=O)S/C(=C\c2ccccc2OC)C1=O)C1CCS(=O)(=O)C1 (configuration not stated),.,.,.,.,.,.
O=c1onc(-c2ccccc2Cl)n1-c1ccccc1Cl,.,.,.,.,.,.
Cc1nc(SCC(=O)N2c3ccccc3NC(=O)CC2C)c2c(C)c(C)sc2n1 (configuration not stated),.,.,.,.,.,.
CCc1onc(C)c1C(=O)Nc1cc(C)ccc1OC,.,.,.,.,.,.
CCNC(=O)Cn1c(=O)c(=O)n(Cc2ccccc2)c2ccc(Cl)cc21,.,.,.,.,.,.
CCn1nc(C)cc1C(=O)NC1CCCc2c1cnn2-c1ccc(C)c(C)c1 (configuration not stated),.,.,.,.,56,.
Cn1c(=O)n(C)c2cc([N+](=O)[O-])c(N3CCN(S(=O)(=O)c4ccc(C(C)(C)C)cc4)CC3)cc21,.,54.1,.,.,.,.
O=C(N/N=C/c1cn(-c2ccccc2)nc1-c1cc2ccccc2o1)c1cccnc1,.,84.6,.,.,63.4,.
O=C(N/N=C/c1cc(Cl)ccc1O)C(=O)Nc1ccccc1OC(F)(F)C(F)F,.,.,.,60,.,.
CC[C@]12c3[nH]c4ccc(Cl)cc4c3CCN1C(=O)[C@@H](CC(=O)NCC13CC4CC(CC(C4)C1)C3)C[C@@H]2C(=O)N1CCN(C(=O)C2CC2)CC1,.,.,.,56,.,.
NC(=N\N=Cc1ccco1)/C(N)=N/N=Cc1ccco1,.,72,.,.,.,.
Cc1nn(C)cc1CNC(=O)COc1ccc(Cl)cc1Cl,.,.,.,.,.,.
N=C1S/C(=C\c2ccccc2F)C(=O)N1c1ccc(F)cc1,.,.,.,.,.,.
CCN(CC(=O)Nc1ccc(NC(C)=O)cc1)C(=O)CCCOc1cccc(C)c1,.,.,.,.,.,.
COc1ccc2[nH]c3c(NCCCOC(C)C)ncnc3c2c1,.,.,.,.,.,.
COC(=O)C1CCN(C(=O)CSc2nnc(-c3ccncc3)o2)CC1,.,.,.,.,/,.
COC(=O)C1=C(C(=O)OC)[C@@H]2N(C)c3ccc(OC)cc3[C@@]23C[C@@H](C(=O)OC)N(C(=O)c2cccs2)C3=N1,.,.,.,.,.,54
SMILES,KKLEB cytotox,TWEAK Fn14 block,HIF-2a inh,Peg3 prom inh,TROY NFkB inh,CF NFkB inh
COc1ccc2cc(CCOC3CCCCO3)ncc2c1 (configuration not stated),.,60,.,.,.,.
COCCn1c(C)cc(C(=O)CSc2nnnn2C2CCCC2)c1C,.,75,.,.,.,.
COc1ccc(NC(=O)CN2C(=O)NC(C)(C3CCCCC3)C2=O)c(OC)c1 (configuration not stated),.,.,.,.,.,.
O=C(Nc1cccc(N2C(=O)C=CC2=O)c1)c1cccs1,.,.,.,92,.,.
COc1ccc(N=Nc2ccc(O)c3ncccc23)cc1,.,.,.,.,.,.
COc1ccc(C(=O)CC(=O)C(=O)Nc2ccc([N+](=O)[O-])cc2C)cc1,.,.,.,.,.,.
c1ccc2cc(N3CCCCC3)ccc2c1,.,.,.,.,.,.
Cc1ccc(CNC(=S)NC2CCC(C(C)(C)C)CC2)cc1 (configuration not stated),.,.,.,.,51,.
CCN(C#N)c1nc(NC(C)C)nc(NC(C)(C)C)n1,.,.,.,.,.,.
CCC(=O)N1CCN(c2ccc(NC(=S)NC(=O)c3cc4ccccc4o3)cc2)CC1,.,.,.,.,61,.
CC(=O)Nc1cc(-c2ccccc2CN(C)C)cn2c(-c3ccc(C(C)=O)cc3)cnc12,.,.,.,.,.,.
CN(CC(=O)Nc1ccc(N2CCOCC2)cc1)C(=O)CCCOc1ccc(Cl)cc1Cl,.,.,.,.,.,.
Cc1cc(C)n2nc(SC(C)C(=O)N(C)c3ccccc3)nc2n1 (configuration not stated),.,.,.,.,.,.
COc1cccc2cc(-c3csc(NC(=O)CCC(=O)NCCCN4CCC(C)CC4)n3)c(=O)oc12,.,59,.,.,.,.
C/C(=N\NC(=O)c1ccc(Cl)cc1)c1ccccn1,.,.,.,.,.,.
CC1CCN(S(=O)(=O)N2CCCC(C(=O)NCc3ccc(F)cc3)C2)CC1 (configuration not stated),.,.,.,.,.,.
O=C1C(Cl)=C(NS(=O)(=O)c2ccc([N+](=O)[O-])cc2)C(=O)c2ccccc21,.,.,.,.,.,.
COc1ccc(OC)c(NC(=O)Cc2csc(NC(=O)Nc3ccccc3OC)n2)c1,.,.,.,53.8,.,.
Cc1ccc(CCNC(=O)C2CCCN(S(C)(=O)=O)C2)cc1 (configuration not stated),.,.,.,.,.,.
COc1ccc(C2CC(C(F)(F)F)n3nc(C(=O)O)cc3N2)cc1OC (configuration not stated),.,.,.,.,.,.
Cc1ccc(NC(=O)c2ccc([N+](=O)[O-])o2)cc1C,-63,.,.,97,.,82
Cc1ccc(NC(=O)CSc2nnc(-c3ccco3)n2N)cc1F,.,.,.,.,.,.
